Results from PubChem BioAssay (NCATS).
Records with an inconclusive call do not appear. Entries that show only a call come without a potency. Activity calls are given as the source filed them. Calls come from the whole dose curve; as a rule, active = well fitted curve in the direction sought with a large enough effect; inconclusive = small, poorly fitted or top-dose-only effect, or another doubt; inactive = no such curve, though single readings can be large; an effect the other way counts as inactive or inconclusive.

What was measured:
[1] = target: Aldehyde dehydrogenase, mitochondrial (Homo sapiens) (UniProt P05091); assay: qHTS for Inhibitors of the Aldehyde Dehydrogenase Family (ALDH2) Primary screen (AID 2061308); note: nearly all actives have a fitted effect of over 55% in size
[2] = target: Retinaldehyde dehydrogenase 3 (Homo sapiens) (UniProt P47895); assay: qHTS for Inhibitors of the Aldehyde Dehydrogenase Family (ALDH1A3) Primary screen (AID 2061315)

| Compound | Potency [1] | Potency [2] |
| --- | --- | --- |
| Cc1cccc(C)c1-n1c(SCC(=O)Nc2ccc(C(=O)O)cc2)nnc1-c1ccc([S+](=O)([O-])N2CCCC2)cc1 | inactive | inactive |
| COc1ccc(O[C@@H]2O[C@H](CO)[C@H](O)[C@H](O)[C@H]2O)cc1 | inactive | inactive |
| CC(C)n1nc(Cc2cccc3ccccc23)c2c(N)ncnc21 | inactive | inactive |
| O=C(COC(=O)CNC(=O)c1ccccc1Cl)Nc1ccccc1Cl | inactive | inactive |
| COc1cccc(NC(=S)N2CCN(c3cccc(Cl)c3Cl)CC2)n1 | inactive | inactive |
| Cc1ccc(S(=O)(=O)N(C)c2cccc3cccnc23)cc1 | inactive | inactive |
| CN(Cc1cccs1)c1ncnc2ccc(-c3ccc4c(c3)OCO4)cc12 | inactive | inactive |
| CN(CCc1cccs1)c1ncnc2ccc(-c3ccc4c(c3)OCO4)cc12 | inactive | inactive |
| CCCCN1C(=O)c2ccccc2NC1c1ccc(OC)c(COc2c(C)cc(NC(C)=O)cc2C)c1 (stereo not given) | inactive | inactive |
| Cc1ccc(-c2cc(C(=O)Nc3ccccc3C)c3ccccc3n2)cc1C | inactive | inactive |
| COc1cccc(C(=O)NC2CCN(C#N)CC2)c1 | inactive | inactive |
| O=C1CCc2cc(S(=O)(=O)Nc3cccc(C(F)(F)F)c3)ccc2N1 | inactive | inactive |
| COCCNc1nc(C)nc2c1nc(-c1ccccc1)n2CCN1CCCC1 | inactive | inactive |
| Cc1cn(-c2cc(F)cc(NC(=O)c3ccc(C)c(Nc4nccc(-c5cccnc5)n4)c3)c2)cn1 | inactive | inactive |
| N#Cc1nonc1-c1ccccc1 | inactive | inactive |
| CC(=O)Oc1ccc(C2(c3ccc(OC(C)=O)cc3)Oc3ccccc3NC2=O)cc1 | inactive | inactive |
| CNc1nccc(-c2cccc3ccccc23)n1 | inactive | inactive |
| Cc1ccc(-c2csc3ncnc(Sc4nnnn4C)c23)cc1 | inactive | inactive |
| Cc1ccc(NS(=O)(=O)c2ccccc2C(=O)Nc2nc(-c3ccccc3)cs2)cc1 | inactive | inactive |
| O=C(COC(=O)CNC(=O)C1CCCCC1)Nc1cc(C(F)(F)F)ccc1Cl | inactive | inactive |
| COCCN(CCOC)c1nc(C)nc2c1nc(-c1ccccc1)n2CCCN(C)C | inactive | inactive |
| O=C(Nc1nnc(-c2ccco2)o1)c1ccc(Br)cc1 | inactive | inactive |
| COc1ccc(NC(=O)C(OC(=O)CNC(=O)c2ccccc2)c2ccccc2)cc1Cl (stereo not given) | inactive | inactive |
| COc1ccc(C2Nc3ccccc3C(=O)N2Cc2ccccc2OC)cc1COc1c(C)cc(NC(C)=O)cc1C (stereo not given) | inactive | inactive |
| N#Cc1c(Cl)cccc1Oc1ccc([S+](=O)([O-])N2CCN([S+](=O)([O-])c3c(F)cccc3F)CC2)cc1 | inactive | inactive |
| Cc1scc2c1C(=O)NS2(=O)=O | inactive | inactive |
| O=[N+]([O-])c1cccc(CNc2ccc(S(=O)(=O)Nc3nccs3)cc2)c1O | inactive | inactive |
| COc1ccccc1C1=Nn2c(nnc2-c2ccccc2O)SC1 | inactive | inactive |
| Cc1ccc(NS(=O)(=O)c2cc3c(cc2N2CCCCC2)NC(=O)CC3)cc1C | inactive | inactive |
| COc1cc(O)c(C(CC(=O)N2CCCC(C(=O)N3CCCCC3)C2)c2ccc3c(c2)OCO3)c(OC)c1 (stereo not given) | inactive | inactive |
